Assay [1] in a line: yeast TOR pathway RPL19A-GFP modulators, primary screen, cell-based, S. cerevisiae, multiplex flow cytometry (AID 1862; in the data active = percent of DMSO control GFP below about 86%;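 note: lower values mimic rapamycin by blocking the RPL19A rise seen in DMSO cells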). As to conditions: S. cerevisiae RPL19A-GFP strain, flow cytometry fluorescence, 3 h; at 10 µM; stronger effect = lower value. Background: Flow cytometry measures light scatter and fluorescence of single cells or particles in a stream.
Assay [2] in a line: modulators of MEP2-GFP levels in yeast, primary screen, S. cerevisiae, multiplex flow cytometry (AID 1867;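 active = GFP response, as percent of the DMSO control, above the screen-wide mean plus 3 SD, about 139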;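 note: median GFP channel fluorescence of barcode-gated MEP2-GFP cells measured by flow cytometry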). The following applies: S. cerevisiae MEP2-GFP strain, 3 h, at 10 µM, stronger effect = higher value, 100% means same as DMSO wells.
Assay [3] can be described thus: modulators of CIT2-GFP expression in yeast, primary screen, S. cerevisiae, GFP fusion, multiplex flow cytometry (AID 1870;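 active = percent response above a set limit, the screen-wide mean plus 3 SD, cut at about 130% in these data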;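 note: barcoded CIT2-GFP strain pooled with four other GFP strains with rapamycin as positive control; median GFP fluorescence per well over plate mean of DMSO wells so 100% = DMSO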). As to conditions: 3 h, at 10 µM, stronger effect = higher value.
A short description of assay [4]: modulators of LAP4-GFP expression in yeast, primary screen, S. cerevisiae, multiplex flow cytometry (AID 1873;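 active = GFP signal, as percent of the solvent control, above the screen mean plus 3 SD, about 149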). As to conditions: 3 h, at 10 µM, stronger effect = higher value.
Assay [5] in a line: modulators of AGP1-GFP expression in yeast TOR pathway, primary screen, cell-based, multiplex flow cytometry, S. cerevisiae (AID 1887;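 active = GFP signal above the screen-wide mean plus 3 SD, that is over about 124.5% of the solvent control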;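 note: AGP1-GFP fusion strain of S. cerevisiae within a five-strain barcoded multiplex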). As to conditions: 3 h, at 10 µM, stronger effect = higher value.
Assay [6] in a line: inhibitors of CD8+ T cell-vesicle binding, pilot screen, LFA-1/ICAM-1 modulator project, MLPCN validation set, flow cytometry (AID 2523;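 active = response below a set limit, under 55% cells CD8-positive and vesicle-bound, and CD8 cells' 90th-percentile brightness under 279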;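 for vesicle binding response: mean PE anti-B7-1 fluorescence of CD8+ cells relative to row control; 100% = QL9-loaded vesicles with DMSO vehicle in the same plate row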). As to conditions: 2C mouse CD8+ T cells, at 7 µM, stronger effect = lower value; double positive events: measured here: CD8+/vesicle+ event percentage.
For assay [7], the target named is Integrin beta-1 (Homo sapiens) + Integrin alpha-4 (Homo sapiens) (UniProt P13612+P05556). Nature of the assay: inhibition of HUTS-21 binding to VLA-4, pilot screen, VLA-4 allosteric modulator project, U937 cells, HUTS-21 mAb, flow cytometry, validation set (AID 2674;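 active = inhibition above 50%, about 3 SD of the validation set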;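 note: antibody binding induced by the VLA-4 ligand LDV present at three times its Kd; 0% = LDV ligand with antibody and no compound and 100% = antibody without LDV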). As to conditions: HUTS-21 LIBS mAb binding, at 6.7 µM, stronger effect = higher value, binding induced by LDV ligand.

Assay [8] is described as follows: superoxide lowering in aged yeast cells, pilot screen, validation compound set (AID 2706;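 active = superoxide response below 65% of plate, a cut near 3 SD across the whole screen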;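 note: yeast exposed to compound for one week at 30 degrees C before staining; 100% = mean of all compound wells on the same plate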). The following applies: S. cerevisiae aging, superoxide DHE fluorescence; at 10 µM; stronger effect = lower value.
For assay [9], the target named is Beta-adrenergic receptor kinase 1 (Homo sapiens) (UniProt P25098). Nature of the assay: GRK2 binders displacing RNA aptamer, biochemical, validation, human GRK2, bead flow cytometry (AID 488806;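 active = aptamer binding inhibition above 30%, about 3 SD of noise from non-fluorescent compounds; inactive = inhibition at or below 30%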). The following applies: bead-bound GRK2, FAM-aptamer displacement, at 10 µM, stronger effect = higher value.
Assay [10] has as its target Beta-2 adrenergic receptor (Homo sapiens) (UniProt P07550). Nature of the assay: beta2AR agonists driving receptor internalization, pilot screen, cell-based, FAP fluorogen, flow cytometry, validation set (AID 504459;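 active = percent response above 42, roughly 3 SD of non-fluorescent test compounds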;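 note: agonist-driven loss of surface beta2AR via internalization measured by FAP dye flow cytometry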). The following applies: Am2.2-beta2AR cells, FAP surface receptor flow cytometry; at 10 µM; stronger effect = higher value.
Assay [11] concerns the target AP-2 complex subunit beta (Homo sapiens) (UniProt P63010). Nature of the assay: inhibitors of arrestin peptide binding to AP2, pilot screen, biochemical, validation set, GST-AP2 beads, flow cytometry (AID 504541;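 active = inhibition above 54%, about 3 SD of non-fluorescent compounds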;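 note: AP2 carries R879A mutation and is captured from E. coli lysate; bead-bound FITC arrestin peptide fluorescence measuring arrestin peptide binding to AP2; 0% = DMSO wells and 100% = excess unlabeled arrestin peptide control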). The following applies: FITC arrestin peptide, at 10 µM, stronger effect = higher value, AP2 beta2 appendage fragment, R879A mutant.
The nature of assay [12]: yeast V-ATPase proton transport modulators, S. cerevisiae, pHLuorin, HTS validation (AID 504600; in the data active = response above about 15%;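 note: plate controls were DMSO for no effect and reference compound for full effect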). As to conditions: S. cerevisiae pHLuorin cytosolic pH, at 10 µM, stronger effect = higher value.
The subject of assay [13] is anti-desmoglein-3 scFv antibody binding to human DSG3. Nature of the assay: inhibitors of anti-DSG3 scFv binding to DSG3, pilot screen, biochemical, validation compound set, bead-based, flow cytometry (AID 588368;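 active = binding below the plate cutoff, the plate median minus 3 SD, with a reading above zero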;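 note: signal is the median channel fluorescence of bead-bound GFP antibody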). The following applies: Protein G beads, DSG3-Fc, scFv-GFP binding, at 10 µM, stronger effect = lower value.
The nature of assay [14]: inhibitors of fungal efflux pumps CDR1, CDR2, MDR1, pilot screen, validation compound set, multiplex, phenotypic (AID 588506;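 active = efflux inhibition above 0.42, the validation set average plus 4 SD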;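 note: Nile Red retained in cells so higher fluorescence means more efflux inhibition; 0 = negative control wells and 1 = enniatin B 25 µM full block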). As to conditions: S. cerevisiae pump-expressing triplex, Nile Red efflux flow cytometry; at 10 µM; stronger effect = higher value; the pumps come from Candida albicans.
The target of assay [15] is ATP-binding cassette sub-family B member 6 (Homo sapiens) (UniProt Q9NP58). The experiment in a line: ABCB6 transporter inhibitors, pilot screen, K562-ABCB6 cells, flow cytometry, validation set (AID 588550;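 active = inhibition above the screen-wide mean plus 3 SD, about 51%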;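 note: 0% = DMSO wells and 100% = benzethonium chloride 70 µM positive control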). As to conditions: K562-ABCB6 porphyrin accumulation, 1 h, at 10 µM, stronger effect = higher value.
Assay [16] is described as follows: promoters of myeloid differentiation in arrested cells, primary screen, cell-based, GFP/MAC1 double positive, flow cytometry, validation set (AID 588685).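 Note: compound exposure lasts four days before antibody staining and flow analysis; 0% = DMSO wells and 100% = 5 µM fulvestrant positive control.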 As to conditions: ER-HoxA9 marrow cells, stronger effect = higher value, normalized: vehicle 0, fulvestrant 100.

Structures are written as SMILES. Records with an inconclusive call do not appear. Active and inactive are the calls of the source.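 Rule for the calls, unless noted: active = differentiation response of at least 50%, scaled between solvent and reference control, from cells with both markers; inactive = the rest.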

Results on seven molecules are retold here after PubChem BioAssay.

What is called inhibition is the change of the read-out against control, counted positive when it falls.

Sequence of Beta-2 adrenergic receptor (Homo sapiens) (P07550 whole entry, looked up): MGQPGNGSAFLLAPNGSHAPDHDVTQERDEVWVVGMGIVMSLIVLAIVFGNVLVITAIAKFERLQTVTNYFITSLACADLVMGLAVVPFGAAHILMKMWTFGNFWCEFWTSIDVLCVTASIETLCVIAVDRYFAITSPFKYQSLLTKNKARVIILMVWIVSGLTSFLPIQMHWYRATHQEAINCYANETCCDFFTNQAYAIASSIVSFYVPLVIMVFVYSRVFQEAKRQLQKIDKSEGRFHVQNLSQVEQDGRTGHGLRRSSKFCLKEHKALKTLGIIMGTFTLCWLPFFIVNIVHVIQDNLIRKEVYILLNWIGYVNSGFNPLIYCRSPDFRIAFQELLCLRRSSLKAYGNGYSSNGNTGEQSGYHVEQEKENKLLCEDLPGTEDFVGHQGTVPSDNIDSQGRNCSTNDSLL
Sequence of AP-2 complex subunit beta (Homo sapiens) (P63010 whole entry, looked up, the tested form may be a part, one chain of several): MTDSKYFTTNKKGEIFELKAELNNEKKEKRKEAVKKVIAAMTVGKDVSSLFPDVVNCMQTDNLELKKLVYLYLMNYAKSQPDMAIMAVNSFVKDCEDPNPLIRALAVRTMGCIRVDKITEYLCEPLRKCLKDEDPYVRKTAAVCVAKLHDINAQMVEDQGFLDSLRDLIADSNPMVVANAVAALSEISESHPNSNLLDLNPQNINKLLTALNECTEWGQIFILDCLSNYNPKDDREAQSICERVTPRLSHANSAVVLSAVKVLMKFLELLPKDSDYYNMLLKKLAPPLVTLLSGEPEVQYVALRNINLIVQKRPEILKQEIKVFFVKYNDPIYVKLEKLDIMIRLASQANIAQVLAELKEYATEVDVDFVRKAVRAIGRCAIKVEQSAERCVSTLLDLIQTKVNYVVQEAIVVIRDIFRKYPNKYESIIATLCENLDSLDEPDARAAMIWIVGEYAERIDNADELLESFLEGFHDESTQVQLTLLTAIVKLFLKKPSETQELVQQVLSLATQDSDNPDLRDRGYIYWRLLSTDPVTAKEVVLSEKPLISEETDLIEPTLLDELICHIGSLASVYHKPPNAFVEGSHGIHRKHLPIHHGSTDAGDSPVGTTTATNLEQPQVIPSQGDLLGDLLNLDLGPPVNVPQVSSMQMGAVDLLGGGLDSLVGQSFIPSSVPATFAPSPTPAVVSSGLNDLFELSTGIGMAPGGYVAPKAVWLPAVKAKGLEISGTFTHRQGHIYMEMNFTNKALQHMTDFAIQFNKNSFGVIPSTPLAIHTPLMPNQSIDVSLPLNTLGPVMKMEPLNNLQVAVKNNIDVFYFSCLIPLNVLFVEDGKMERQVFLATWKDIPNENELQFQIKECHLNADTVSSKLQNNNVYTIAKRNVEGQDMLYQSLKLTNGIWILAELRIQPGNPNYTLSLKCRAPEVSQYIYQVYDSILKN
Sequence of Integrin beta-1 (Homo sapiens) + Integrin alpha-4 (Homo sapiens) (P05556 whole entry, looked up): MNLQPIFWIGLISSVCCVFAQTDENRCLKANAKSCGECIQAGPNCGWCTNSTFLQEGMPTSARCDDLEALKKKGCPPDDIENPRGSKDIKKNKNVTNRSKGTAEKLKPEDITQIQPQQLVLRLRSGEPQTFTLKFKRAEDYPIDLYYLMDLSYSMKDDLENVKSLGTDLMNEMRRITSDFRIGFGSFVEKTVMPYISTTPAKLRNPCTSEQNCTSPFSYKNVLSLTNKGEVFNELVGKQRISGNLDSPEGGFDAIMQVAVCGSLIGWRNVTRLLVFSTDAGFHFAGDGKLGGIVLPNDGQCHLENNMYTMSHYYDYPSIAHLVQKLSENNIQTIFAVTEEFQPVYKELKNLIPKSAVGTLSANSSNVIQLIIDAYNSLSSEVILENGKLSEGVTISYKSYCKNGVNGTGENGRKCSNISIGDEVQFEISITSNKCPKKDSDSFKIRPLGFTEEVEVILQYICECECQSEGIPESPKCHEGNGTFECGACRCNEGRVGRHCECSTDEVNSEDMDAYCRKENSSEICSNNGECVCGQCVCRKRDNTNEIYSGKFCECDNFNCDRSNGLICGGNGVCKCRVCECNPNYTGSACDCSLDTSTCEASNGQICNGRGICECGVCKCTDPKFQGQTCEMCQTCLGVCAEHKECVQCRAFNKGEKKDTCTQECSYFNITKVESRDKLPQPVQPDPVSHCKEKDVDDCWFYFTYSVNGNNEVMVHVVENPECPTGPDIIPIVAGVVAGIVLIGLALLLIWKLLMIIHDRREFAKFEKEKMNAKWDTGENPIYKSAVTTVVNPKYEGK
Sequence of Integrin beta-1 (Homo sapiens) + Integrin alpha-4 (Homo sapiens) (P13612 whole entry, looked up): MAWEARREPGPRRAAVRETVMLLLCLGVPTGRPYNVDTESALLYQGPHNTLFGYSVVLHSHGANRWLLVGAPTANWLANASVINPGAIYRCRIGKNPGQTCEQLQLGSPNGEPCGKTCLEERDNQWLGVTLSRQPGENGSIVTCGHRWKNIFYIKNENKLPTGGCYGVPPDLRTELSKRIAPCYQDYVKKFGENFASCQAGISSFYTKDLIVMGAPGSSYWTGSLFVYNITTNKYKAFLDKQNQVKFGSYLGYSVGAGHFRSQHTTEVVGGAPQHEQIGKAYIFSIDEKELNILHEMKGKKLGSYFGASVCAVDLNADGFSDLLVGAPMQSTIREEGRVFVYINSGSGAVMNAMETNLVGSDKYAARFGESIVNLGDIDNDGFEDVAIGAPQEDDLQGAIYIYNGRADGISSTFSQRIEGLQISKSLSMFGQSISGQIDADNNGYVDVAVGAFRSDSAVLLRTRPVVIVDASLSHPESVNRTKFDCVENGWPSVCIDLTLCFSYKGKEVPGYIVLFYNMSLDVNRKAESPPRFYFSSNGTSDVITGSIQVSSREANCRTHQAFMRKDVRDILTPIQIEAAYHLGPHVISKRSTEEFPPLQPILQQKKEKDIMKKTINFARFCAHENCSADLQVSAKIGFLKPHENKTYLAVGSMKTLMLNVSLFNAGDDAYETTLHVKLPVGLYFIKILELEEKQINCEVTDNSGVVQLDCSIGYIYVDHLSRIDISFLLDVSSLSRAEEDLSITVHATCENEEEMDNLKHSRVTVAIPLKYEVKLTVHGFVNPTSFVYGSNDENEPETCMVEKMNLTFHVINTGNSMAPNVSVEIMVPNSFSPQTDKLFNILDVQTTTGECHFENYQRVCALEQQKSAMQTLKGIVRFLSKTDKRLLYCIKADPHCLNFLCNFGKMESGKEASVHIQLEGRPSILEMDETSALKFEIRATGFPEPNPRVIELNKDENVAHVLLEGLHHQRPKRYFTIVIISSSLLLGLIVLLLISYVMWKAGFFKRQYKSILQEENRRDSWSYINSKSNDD
Sequence of ATP-binding cassette sub-family B member 6 (Homo sapiens) (Q9NP58 whole entry, looked up): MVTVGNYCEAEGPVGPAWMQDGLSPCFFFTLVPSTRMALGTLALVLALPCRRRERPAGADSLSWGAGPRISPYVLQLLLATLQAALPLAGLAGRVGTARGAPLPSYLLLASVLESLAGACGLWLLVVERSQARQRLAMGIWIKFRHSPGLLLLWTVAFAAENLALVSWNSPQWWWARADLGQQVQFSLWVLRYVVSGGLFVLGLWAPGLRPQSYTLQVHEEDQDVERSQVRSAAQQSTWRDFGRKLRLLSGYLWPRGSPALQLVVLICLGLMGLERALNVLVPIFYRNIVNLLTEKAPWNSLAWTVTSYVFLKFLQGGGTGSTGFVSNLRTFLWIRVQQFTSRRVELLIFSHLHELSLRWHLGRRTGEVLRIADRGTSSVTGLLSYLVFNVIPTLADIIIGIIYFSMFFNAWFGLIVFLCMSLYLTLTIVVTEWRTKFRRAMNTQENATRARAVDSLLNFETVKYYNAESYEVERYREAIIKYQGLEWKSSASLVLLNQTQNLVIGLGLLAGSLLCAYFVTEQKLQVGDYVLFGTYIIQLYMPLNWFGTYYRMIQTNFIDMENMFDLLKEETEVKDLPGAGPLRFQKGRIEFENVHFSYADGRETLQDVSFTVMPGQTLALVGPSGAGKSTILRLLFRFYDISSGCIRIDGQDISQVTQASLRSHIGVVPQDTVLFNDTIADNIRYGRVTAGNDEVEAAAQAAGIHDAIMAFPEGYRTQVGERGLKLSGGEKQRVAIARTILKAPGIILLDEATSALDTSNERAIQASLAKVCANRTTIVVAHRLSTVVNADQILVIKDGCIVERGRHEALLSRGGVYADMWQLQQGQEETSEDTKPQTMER
Sequence of Beta-adrenergic receptor kinase 1 (Homo sapiens) (P25098 whole entry, looked up): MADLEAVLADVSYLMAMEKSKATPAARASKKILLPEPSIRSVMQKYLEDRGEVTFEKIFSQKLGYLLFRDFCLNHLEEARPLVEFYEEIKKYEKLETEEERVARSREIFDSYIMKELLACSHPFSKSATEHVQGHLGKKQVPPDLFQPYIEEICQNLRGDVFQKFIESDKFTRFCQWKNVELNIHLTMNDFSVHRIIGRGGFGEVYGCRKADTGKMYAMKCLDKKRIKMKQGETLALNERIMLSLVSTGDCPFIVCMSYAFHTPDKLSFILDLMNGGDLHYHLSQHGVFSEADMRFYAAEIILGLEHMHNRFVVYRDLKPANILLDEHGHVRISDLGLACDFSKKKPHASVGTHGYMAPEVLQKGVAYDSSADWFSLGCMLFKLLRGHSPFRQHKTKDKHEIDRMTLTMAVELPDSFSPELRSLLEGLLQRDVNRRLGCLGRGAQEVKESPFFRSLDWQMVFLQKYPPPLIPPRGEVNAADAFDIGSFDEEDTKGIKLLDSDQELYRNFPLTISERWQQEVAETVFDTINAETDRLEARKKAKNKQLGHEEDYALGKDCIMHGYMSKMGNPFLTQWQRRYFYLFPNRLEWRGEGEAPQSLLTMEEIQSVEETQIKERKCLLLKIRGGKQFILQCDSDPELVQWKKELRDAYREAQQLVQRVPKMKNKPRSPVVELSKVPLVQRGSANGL

Consider `Cc1ccc2c(c1)C(C)(C)[C@]1(C)NC(=O)CCN21`, for which, in [1], the percent of DMSO control GFP was 94.2% (inactive). Also, the values for the GFP response vs DMSO in assay [2] and in assay [4] were 109% (inactive) and 115% (inactive), respectively. Also, the percent response of DMSO control in assay [3] is 92% (inactive). Besides, in assay [5], the GFP response, % of DMSO was 105% (inactive). Also, the double positive events in assay [6] stood at 65.2%. Besides, in assay [6], the vesicle binding response was 212% (inactive). Moreover, the inhibition in assay [7] is -25% (inactive); in assay [11] it was -1% (inactive); in [15], 9% (inactive). For the same molecule, in assay [8], the superoxide response (% of plate) is 99.4% (inactive). Moreover, in assay [9], the aptamer binding inhibition is 7% (inactive). The response in assay [10] is 29.6% (inactive); in [12], -1.48% (inactive). In assay [13], the binding (% of control) is 98% (inactive). In addition, the efflux inhibition (fraction of control) in [14] is -0.28 (inactive). Also, the differentiation response in [16] is 2.4% (inactive).

Take `CC12CC(c3ccccc3O1)C(C(=O)N1CCOCC1)C(=O)N2` (centres undefined): the percent of DMSO control GFP in assay [1] was 100% (inactive). For the same molecule, the GFP response vs DMSO in assay [2] was 103% (inactive); in [4] it was 85.2% (inactive). Further, the percent response of DMSO control in assay [3] was 101% (inactive). In addition, in assay [5], the GFP response, % of DMSO was 101% (inactive). Also, the double positive events in [6] turned out to be 60.3%. Moreover, in assay [6], the vesicle binding response was 53.4% (inactive). In addition, the inhibition in [7] was 2.55% (inactive); in assay [11] it was -22.1% (inactive); in assay [15], 8% (inactive). In assay [8], the superoxide response (% of plate) is 107% (inactive). Besides, the aptamer binding inhibition in [9] was 6% (inactive). For the same molecule, the response in assay [10] is 6.73% (inactive); in assay [12] it was 0.44% (inactive). Further, in assay [13], the binding (% of control) is 103% (inactive). Moreover, the efflux inhibition (fraction of control) in assay [14] was -0.34 (inactive). For the same molecule, the differentiation response in assay [16] was -1.88% (inactive).

`CCNC(=O)c1c(N)sc2c1CCCCC2`: the percent of DMSO control GFP in assay [1] is 103% (inactive). The results for the GFP response vs DMSO in [2] and in assay [4] were 96.3% (inactive) and 90.5% (inactive), respectively. Also, the percent response of DMSO control in assay [3] is 101% (inactive). Besides, the GFP response, % of DMSO in assay [5] was 94.9% (inactive). Moreover, the double positive events in assay [6] came to 63.8%. In assay [6], the vesicle binding response was 262% (inactive). Also, the results for the inhibition in assay [7], in assay [11] and in assay [15] were -27.7% (inactive), 9.58% (inactive) and 2% (inactive), respectively. The superoxide response (% of plate) in assay [8] is 101% (inactive). Further, the aptamer binding inhibition in assay [9] is 1% (inactive). For the same molecule, the figures for the response in [10] and in assay [12] were 33.6% (inactive) and -1.51% (inactive), respectively. Further, the binding (% of control) in assay [13] is 95.3% (inactive). Further, the efflux inhibition (fraction of control) in assay [14] was 0.12 (inactive). Further, the differentiation response in assay [16] was 7.2% (inactive).

For `CC1CCN(CCOCCOc2ccccc2Br)CC1`, the percent of DMSO control GFP in assay [1] was 102% (inactive). The GFP response vs DMSO was 103% (inactive) in assay [2] and 86.8% (inactive) in [4]. In addition, in [3], the percent response of DMSO control is 93.1% (inactive). For the same molecule, the GFP response, % of DMSO in [5] was 97.2% (inactive). The molecule further showed a double positive events in assay [6] of 54.8%. Further, the vesicle binding response in assay [6] is 167% (inactive). Further, the inhibition in assay [7] was 8.88% (inactive); in [11], -6.16% (inactive); in [15], -4% (inactive). Further, the superoxide response (% of plate) in assay [8] is 95.8% (inactive). For the same molecule, the aptamer binding inhibition in [9] was 0% (inactive). Also, the response is -4.72% (inactive) in [10] and -0.14% (inactive) in [12]. The binding (% of control) in assay [13] is 95.6% (inactive). The efflux inhibition (fraction of control) in [14] was -0.17 (inactive). Also, in assay [16], the differentiation response is 15.9% (inactive).

Take `CCN(CC)CC#CCOC(=O)C(O)(c1ccccc1)C1CCCCC1` (centres undefined): in assay [1], the percent of DMSO control GFP is 91.1% (inactive). For the same molecule, the figures for the GFP response vs DMSO in assay [2] and in [4] were 132% (inactive) and 83.1% (inactive), respectively. The percent response of DMSO control in assay [3] was 110% (inactive). Also, the GFP response, % of DMSO in assay [5] is 91.2% (inactive). Besides, in assay [6], the double positive events stood at 62.3%. In addition, in [6], the vesicle binding response is 181% (inactive). Also, the results for the inhibition in [7], in assay [11] and in assay [15] were 10.3% (inactive), -2.84% (inactive) and 8% (inactive), respectively. Besides, in assay [8], the superoxide response (% of plate) is 112% (inactive). The aptamer binding inhibition in assay [9] is 4% (inactive). For the same molecule, the response in assay [10] was 14.8% (inactive); in [12], -0.18% (inactive). Besides, in assay [13], the binding (% of control) was 104% (inactive). In [14], the efflux inhibition (fraction of control) is 0.3 (inactive). Also, in assay [16], the differentiation response was -1.64% (inactive).

With `O=C(O)Cc1ccc(O)c(F)c1`, the percent of DMSO control GFP in [1] was 91.5% (inactive). Further, the GFP response vs DMSO was 135% (inactive) in assay [2] and 80.9% (inactive) in assay [4]. In addition, the percent response of DMSO control in [3] was 101% (inactive). Moreover, the GFP response, % of DMSO in [5] is 91% (inactive). This molecule also displayed a double positive events in assay [6] of 61.7%. Moreover, in assay [6], the vesicle binding response was 175% (inactive). In addition, the figures for the inhibition in assay [7], in [11] and in assay [15] were -9.06% (inactive), 5.41% (inactive) and 10% (inactive), respectively. The superoxide response (% of plate) in assay [8] is 111% (inactive). Further, in assay [9], the aptamer binding inhibition is 4% (inactive). For the same molecule, the response is -7.58% (inactive) in assay [10] and 1.04% (inactive) in assay [12]. In addition, the binding (% of control) in [13] is 100% (inactive). Moreover, in assay [14], the efflux inhibition (fraction of control) is 0.19 (inactive). In assay [16], the differentiation response is -4.09% (inactive).

For `COCC1CCCN(Cc2cn[nH]c2-c2cc3ccccc3o2)C1` (centres undefined), in assay [1], the percent of DMSO control GFP is 95.9% (inactive). Also, the results for the GFP response vs DMSO in assay [2] and in assay [4] were 109% (inactive) and 115% (inactive), respectively. In addition, the percent response of DMSO control in assay [3] was 83.4% (inactive). For the same molecule, the GFP response, % of DMSO in assay [5] was 102% (inactive). This molecule also displayed a double positive events in assay [6] of 63.3%. Besides, the vesicle binding response in [6] is 181% (inactive). In addition, the inhibition in assay [7] was -14.1% (inactive); in assay [11] it was 0.03% (inactive); in assay [15], 7% (inactive). Besides, the superoxide response (% of plate) in assay [8] is 98.3% (inactive). In [9], the aptamer binding inhibition was 2% (inactive). Besides, the response in assay [10] was -14.2% (inactive); in assay [12], 1.33% (inactive). In addition, the binding (% of control) in assay [13] was 99.9% (inactive). Besides, in assay [14], the efflux inhibition (fraction of control) is 0.05 (inactive). For the same molecule, in assay [16], the differentiation response is 5.6% (inactive).
